The target of experiment [1] is Casein kinase I isoform gamma-2 (Homo sapiens) (UniProt P78368). The note with it: at 1 µM.
The target of experiment [2] is Casein kinase I isoform gamma-3 (Homo sapiens) (UniProt Q9Y6M4). The conditions noted are these: at 0.1 µM.
Experiment [3] shares this target. The conditions noted are these: at 1 µM.
Experiment [4] addresses Cyclin-dependent kinase 1 (Homo sapiens) (UniProt P06493). The note with it: at 0.1 µM.
Experiment [5] has the same target. The conditions noted are these: at 1 µM.
Experiment [6] addresses Cyclin-dependent kinase 2 (Homo sapiens) (UniProt P24941). The conditions noted are these: at 0.1 µM.
Experiment [7] shares this target. The note with it: at 1 µM.
The target is the same in experiment [8]. The note with it: at 0.1 µM. The source holds these as a separate data set.
Experiment [9] shares this target. The conditions noted are these: at 1 µM. The source holds these as a separate data set.
The target in experiment [10] is CDK3/Cyclin E (Homo sapiens) (UniProt P24864+Q00526). The note with it: at 0.1 µM.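 Note: reported percentages are mean inhibition values.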

Results on 17 compounds are retold here after ChEMBL document CHEMBL1961873, “Compounds: GSK PKIS; Assays: Nanosyn kinase panel” (2012).

Casein kinase I isoform gamma-2 (Homo sapiens), sequence (P78368 whole entry, looked up, canonical isoform): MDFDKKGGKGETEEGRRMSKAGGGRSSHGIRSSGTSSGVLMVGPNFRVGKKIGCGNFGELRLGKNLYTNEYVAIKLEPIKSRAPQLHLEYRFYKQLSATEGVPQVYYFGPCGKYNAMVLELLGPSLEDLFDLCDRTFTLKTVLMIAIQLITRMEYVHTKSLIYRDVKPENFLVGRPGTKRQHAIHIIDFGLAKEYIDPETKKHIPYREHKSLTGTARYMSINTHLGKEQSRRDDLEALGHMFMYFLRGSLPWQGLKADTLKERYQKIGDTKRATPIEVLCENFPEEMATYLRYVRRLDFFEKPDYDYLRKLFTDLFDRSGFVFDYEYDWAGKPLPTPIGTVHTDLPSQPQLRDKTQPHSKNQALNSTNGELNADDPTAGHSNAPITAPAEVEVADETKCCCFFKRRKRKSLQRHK
Cyclin-dependent kinase 1 (Homo sapiens), sequence (P06493 whole entry, looked up): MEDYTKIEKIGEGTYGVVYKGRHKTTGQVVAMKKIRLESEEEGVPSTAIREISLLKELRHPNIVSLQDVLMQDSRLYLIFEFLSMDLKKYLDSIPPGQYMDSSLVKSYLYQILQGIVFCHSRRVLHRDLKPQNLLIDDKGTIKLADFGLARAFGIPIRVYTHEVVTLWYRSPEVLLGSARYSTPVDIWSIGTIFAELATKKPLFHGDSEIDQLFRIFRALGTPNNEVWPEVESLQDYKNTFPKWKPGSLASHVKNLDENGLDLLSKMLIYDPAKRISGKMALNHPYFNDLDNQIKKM
CDK3/Cyclin E (Homo sapiens), sequence (P24864 whole entry, looked up): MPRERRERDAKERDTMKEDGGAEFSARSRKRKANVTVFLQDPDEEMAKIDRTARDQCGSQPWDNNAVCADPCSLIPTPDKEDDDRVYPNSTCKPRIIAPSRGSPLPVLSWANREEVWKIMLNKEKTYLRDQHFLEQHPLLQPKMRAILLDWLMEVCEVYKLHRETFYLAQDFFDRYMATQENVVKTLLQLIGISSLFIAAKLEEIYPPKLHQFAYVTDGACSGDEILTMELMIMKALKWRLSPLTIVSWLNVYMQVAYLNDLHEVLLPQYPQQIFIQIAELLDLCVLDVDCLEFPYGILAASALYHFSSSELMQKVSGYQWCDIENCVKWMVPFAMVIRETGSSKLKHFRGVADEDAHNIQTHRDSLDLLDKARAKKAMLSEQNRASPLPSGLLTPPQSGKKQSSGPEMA
CDK3/Cyclin E (Homo sapiens), sequence (Q00526 whole entry, looked up): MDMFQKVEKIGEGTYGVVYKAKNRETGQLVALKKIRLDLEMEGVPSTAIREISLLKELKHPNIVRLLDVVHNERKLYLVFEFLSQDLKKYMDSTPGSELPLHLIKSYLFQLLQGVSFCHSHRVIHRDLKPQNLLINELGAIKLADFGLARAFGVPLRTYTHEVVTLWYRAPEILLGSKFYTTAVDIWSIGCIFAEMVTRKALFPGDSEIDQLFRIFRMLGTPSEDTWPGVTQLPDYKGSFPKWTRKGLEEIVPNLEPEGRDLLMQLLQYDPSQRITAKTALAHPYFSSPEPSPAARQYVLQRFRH
Casein kinase I isoform gamma-3 (Homo sapiens), sequence (Q9Y6M4 whole entry, looked up, canonical isoform): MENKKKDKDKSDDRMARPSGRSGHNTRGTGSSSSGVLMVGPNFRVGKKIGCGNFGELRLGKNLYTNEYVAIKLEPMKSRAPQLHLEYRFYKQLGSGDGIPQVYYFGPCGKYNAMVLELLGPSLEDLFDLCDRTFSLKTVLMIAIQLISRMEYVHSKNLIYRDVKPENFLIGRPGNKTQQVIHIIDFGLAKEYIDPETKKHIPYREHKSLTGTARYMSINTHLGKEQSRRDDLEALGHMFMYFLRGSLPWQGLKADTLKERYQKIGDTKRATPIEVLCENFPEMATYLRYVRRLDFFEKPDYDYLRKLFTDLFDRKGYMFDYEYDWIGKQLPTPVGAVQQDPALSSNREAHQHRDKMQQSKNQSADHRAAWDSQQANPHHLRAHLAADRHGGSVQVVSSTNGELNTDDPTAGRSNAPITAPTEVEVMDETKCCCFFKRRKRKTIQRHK

Turning to `c1ccc(Oc2ccc(Nc3ncc(-c4ccccc4)o3)cc2)cc1`, the inhibition in experiment [1] was 2.07%; in [2], -0.2%; in experiment [3], 1.13%; in experiment [4], 0.18%; in experiment [5], 1.13%; in [6], 0.43%. Also, the inhibition in experiment [7] turned out to be 1.24%; in experiment [8] it was 0.94%; in experiment [9], 3.16%; in experiment [10], 0.29%.
As for `FC(F)(F)c1cccc(Nc2nccc(-c3cnn4nc(-c5ccccc5)ccc34)n2)c1`, the inhibition in experiment [1] was found to be 2.62%; in [2], 1.84%; in [3], 2.44%; in experiment [4], 0.56%; in experiment [5], 4.07%; in experiment [6], 1.41%. The inhibition in experiment [7] is 13.5%; in [8], 3.41%; in experiment [9] it was 26.4%; in experiment [10], -1.25%.
As for `Fc1ccc(-c2ncn(C3CCNCC3)c2-c2ccnc(Oc3ccc(F)c(F)c3)n2)cc1`, the inhibition in experiment [1] was 1.91%; in experiment [2], -0.68%; in experiment [3], 1.74%; in experiment [4], -1.46%; in experiment [5], 2.42%; in [6], -1.17%. Besides, the inhibition is -0.54% in experiment [7], 3.33% in experiment [8], 6.4% in experiment [9] and -1.06% in experiment [10].
Take `CN(C)c1ccc2c(c1)/C(=C/Nc1ccc(S(N)(=O)=O)cc1)C(=O)N2`: the inhibition in experiment [1] was 1.27%; in experiment [2], 0.48%; in experiment [3], 0.92%; in experiment [4], 6.23%; in experiment [5] it was 33.9%; in experiment [6], 21.8%. Also, the inhibition was 82.6% in experiment [7], 16.3% in [8], 54% in experiment [9] and 5.6% in [10].
Regarding `CS(=O)(=O)CCNCc1cc(-c2cc3c(Nc4ccc(OCc5cccc(F)c5)c(Cl)c4)ncnc3s2)cs1`, the inhibition came to 4.61% in experiment [1]; 3.07% in experiment [2]; 1.92% in [3]; 2.55% in experiment [4]; 0.45% in [5]; 3.05% in experiment [6]. In addition, the inhibition is 1.47% in [7], 1.9% in experiment [8], 4.94% in [9] and -3.37% in experiment [10].
As for `NC(=O)c1cc(-c2ccncc2)cc(-c2ccccc2)c1N`, the inhibition was 4.95% in [1]; 4.56% in [2]; 4.47% in experiment [3]; -0.45% in [4]; 1.56% in experiment [5]; 2.79% in experiment [6]. The inhibition in experiment [7] was determined as 5.38%; in experiment [8], 4.07%; in experiment [9], 3.97%; in [10], 4.6%.
Turning to `c1ccc(-c2n[nH]cc2-c2ccnc(-c3ccc(OCCN4CCOCC4)cc3)c2)nc1`, the inhibition in experiment [1] is -2.28%; in experiment [2] it was -0.5%; in [3], 2.07%; in [4], 5.08%; in [5] it was 4.83%; in experiment [6], 0.41%. In addition, the inhibition in experiment [7] is 0.03%; in experiment [8], 4.78%; in [9] it was 4.73%; in experiment [10], 5.94%.
With `COc1ccc2cc(-c3c(-c4ccncc4)nc(-c4ccc(S(C)(=O)=O)cc4C)n3C)ccc2c1`, the inhibition in experiment [1] worked out at 4.03%; in [2], 3.31%; in [3] it was 2.13%; in experiment [4], 1.11%; in experiment [5] it was 1.69%; in [6], 2.79%. The inhibition is -7.25% in experiment [7], 3.25% in [8], 2.47% in experiment [9] and 5.76% in experiment [10].
Take `Nc1nccc(-c2c(-c3ccc(F)cc3)ncn2C2CCC(O)CC2)n1` (stereo not given): the inhibition was 3.41% in experiment [1]; -1.07% in experiment [2]; 10.8% in [3]; 0.17% in experiment [4]; 5.68% in experiment [5]; -0.46% in experiment [6]. In addition, the inhibition is -4.73% in [7], 0.06% in experiment [8], 1.24% in [9] and -1% in [10].
For `COc1cc(Nc2ncc3c(C)nc(-c4cccc(Oc5ccccc5)c4)n3n2)cc(OC)c1OC`, the inhibition in [1] was 3.44%; in [2] it was 1.22%; in experiment [3] it was 5.12%; in [4], -0.4%; in experiment [5] it was 0.45%; in experiment [6], 2.04%. Moreover, the inhibition worked out at 2.37% in experiment [7], 0.75% in experiment [8], 3.13% in experiment [9] and 0.34% in [10].
Take `O=C1Nc2ccc(I)cc2C1=Cc1cc(Br)c(O)c(Br)c1`: the inhibition in [1] was determined as 6.34%; in experiment [2] it was 3.79%; in [3] it was 3.16%; in experiment [4] it was 2.76%; in experiment [5], 1.43%; in experiment [6] it was 4.61%. Also, the inhibition in [7] is 3.86%; in experiment [8], 1.77%; in experiment [9], 3.35%; in experiment [10], -4.12%.
In the case of `COc1cc(C)c(N(C)C(=O)CN(C)C)cc1Nc1nc(Nc2cccc(F)c2C(N)=O)c2cc[nH]c2n1`, the inhibition in experiment [1] is 10.4%; in experiment [2], -0.15%; in [3], 26.6%; in experiment [4], -4.66%; in experiment [5], -4.18%; in [6] it was -3.41%. Also, the inhibition was 1.23% in experiment [7], -2.41% in experiment [8], -2.88% in [9] and -0.03% in experiment [10].
In the case of `CCc1nccc2c1nc(-c1nonc1N)n2CC`, the inhibition in experiment [1] is 3.36%; in [2] it was -0.55%; in experiment [3], 1.97%; in experiment [4] it was 1.84%; in [5], 2.9%; in experiment [6] it was 2.75%. The inhibition in experiment [7] amounted to 4.67%; in [8] it was 1.55%; in experiment [9], 3.62%; in experiment [10], 1.31%.
For the compound `CCc1cccc(CC)c1/C=C/c1cncc(C(=O)NC)c1`, the inhibition is 5.11% in [1]; 2.87% in [2]; 4.99% in experiment [3]; -0.08% in experiment [4]; 1.65% in [5]; 1.26% in experiment [6]. For the same compound, the inhibition in experiment [7] is 3.61%; in experiment [8], 2.79%; in [9], 4.02%; in experiment [10], -0.92%.
Regarding `O=C1Nc2ccccc2/C1=C/Nc1ccc(-n2cncn2)cc1`, the inhibition in experiment [1] was determined as 8.25%; in experiment [2] it was 2.62%; in [3], 5.16%; in [4], 1.97%; in [5], 10.6%; in experiment [6] it was 2.39%. Moreover, the inhibition in experiment [7] was 13.3%; in [8] it was 6.28%; in [9], 22.2%; in experiment [10], 7.69%.
As to `COc1cc2ncn(-c3cc(OCc4cccs4)c(C(N)=O)s3)c2cc1OC`, the inhibition in experiment [1] is -1.86%; in [2] it was -0.97%; in [3], -0.06%; in experiment [4] it was -2.79%; in [5], -0.17%; in experiment [6], -2.8%. Further, the inhibition in experiment [7] was 6.63%; in experiment [8], -0.55%; in experiment [9], 4.77%; in [10], 1.28%.
`COc1cc2ncn(-c3cc(OCCc4ccccc4)c(C(N)=O)s3)c2cc1OC`: the inhibition in experiment [1] was 7.82%; in [2], 2.44%; in experiment [3], 6.34%; in experiment [4], 0.36%; in experiment [5], 1.62%; in experiment [6], 0.55%. For the same compound, the inhibition is 3.19% in experiment [7], 2.3% in experiment [8], 5.22% in [9] and 1.71% in [10].
